The source of these data is publication PMC5700166.

Assay in all cases: protein-binding microarray (PBM); PBM: ~300 nM protein, 6 mM HEPES pH 7.8, 80 mM KCl, 0.5 mM EDTA, 0.5 mM EGTA, 6% glycerol, 35 ng/ul poly-dIdC, 1% milk, 1 h, room temperature; Ap Aiptasia and Nv Nematostella (sea anemones) / Co Capsaspora / Aq Amphimedon (sponge) / Dm Drosophila / Hu human; RHD is the Rel homology domain; high values mean tight binding
What all share (details): dsDNA, one strand shown

Experiment [1] addresses T1, GST-Ap-NF-kB RHD (Exaiptasia pallida (Aiptasia), UniProt A0A913YAJ5 2-422).
T1 sequence: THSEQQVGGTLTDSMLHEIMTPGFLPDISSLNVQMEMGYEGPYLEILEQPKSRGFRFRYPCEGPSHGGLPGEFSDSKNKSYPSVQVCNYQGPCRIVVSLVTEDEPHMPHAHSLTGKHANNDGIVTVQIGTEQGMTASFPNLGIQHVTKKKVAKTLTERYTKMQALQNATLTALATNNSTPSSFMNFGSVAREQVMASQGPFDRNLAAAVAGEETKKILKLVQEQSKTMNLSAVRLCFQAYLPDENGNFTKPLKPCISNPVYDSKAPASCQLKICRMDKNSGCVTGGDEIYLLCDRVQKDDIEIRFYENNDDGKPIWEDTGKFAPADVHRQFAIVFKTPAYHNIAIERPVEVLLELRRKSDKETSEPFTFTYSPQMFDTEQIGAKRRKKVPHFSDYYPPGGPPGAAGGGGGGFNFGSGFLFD

In experiment [2] the target is T2, GST-Nv-NF-kB (Cys allele) (Nematostella vectensis, UniProt E5G601 2-411).
T2 sequence: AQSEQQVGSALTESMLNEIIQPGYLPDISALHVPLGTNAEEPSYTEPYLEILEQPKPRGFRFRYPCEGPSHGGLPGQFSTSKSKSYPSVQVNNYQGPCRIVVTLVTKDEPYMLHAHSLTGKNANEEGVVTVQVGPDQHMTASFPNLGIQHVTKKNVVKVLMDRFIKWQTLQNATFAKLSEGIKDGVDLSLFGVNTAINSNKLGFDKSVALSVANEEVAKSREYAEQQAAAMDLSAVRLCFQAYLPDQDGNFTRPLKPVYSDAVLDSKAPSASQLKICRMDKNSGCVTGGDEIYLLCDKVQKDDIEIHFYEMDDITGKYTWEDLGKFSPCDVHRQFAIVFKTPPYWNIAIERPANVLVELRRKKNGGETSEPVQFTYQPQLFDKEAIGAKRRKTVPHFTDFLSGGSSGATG

Experiment [3] addresses T3, GST-Nv-NF-kB (Ser allele) (Nematostella vectensis, UniProt A7UNT2 2-411).
T3 sequence: T2 sequence with Q21R, C66S, S207N, E215Q, V217A, E225K, A268E, D399E

The target of experiment [4] is T4, GST-Dm-Relish (Drosophila melanogaster, UniProt Q94527 99-473).
T4 sequence: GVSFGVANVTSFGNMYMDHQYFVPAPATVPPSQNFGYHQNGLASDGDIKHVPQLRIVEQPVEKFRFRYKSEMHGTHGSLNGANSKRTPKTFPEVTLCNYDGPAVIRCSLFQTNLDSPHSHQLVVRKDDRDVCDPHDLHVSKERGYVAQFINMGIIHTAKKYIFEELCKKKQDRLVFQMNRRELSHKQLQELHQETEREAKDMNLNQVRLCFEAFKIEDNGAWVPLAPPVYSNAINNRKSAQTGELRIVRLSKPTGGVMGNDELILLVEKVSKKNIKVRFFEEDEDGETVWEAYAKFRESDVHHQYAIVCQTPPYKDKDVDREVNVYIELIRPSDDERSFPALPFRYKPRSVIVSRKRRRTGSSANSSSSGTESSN

The target of experiment [5] is T5, GST-Aq-NF-kB (Amphimedon queenslandica, UniProt A9Y5G7 2-389).
T5 sequence: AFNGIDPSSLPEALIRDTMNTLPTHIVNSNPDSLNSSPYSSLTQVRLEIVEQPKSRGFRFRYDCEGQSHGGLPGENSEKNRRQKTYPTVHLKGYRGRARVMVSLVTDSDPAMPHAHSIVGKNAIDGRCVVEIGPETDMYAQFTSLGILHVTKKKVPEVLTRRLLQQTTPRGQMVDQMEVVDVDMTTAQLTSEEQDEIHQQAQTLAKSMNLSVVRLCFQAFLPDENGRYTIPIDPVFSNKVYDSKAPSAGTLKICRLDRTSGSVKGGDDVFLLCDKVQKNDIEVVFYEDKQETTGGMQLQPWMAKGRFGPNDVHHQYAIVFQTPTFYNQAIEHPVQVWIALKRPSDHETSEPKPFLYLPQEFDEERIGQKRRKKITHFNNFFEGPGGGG

Experiment [6] concerns the target GST-Hu-p50 (Homo sapiens, UniProt P19838 7-356).
Experiment [7] addresses T6, GST-Co-NF-kB (Capsaspora owczarzaki, UniProt F1ARL5 200-546).
T6 sequence: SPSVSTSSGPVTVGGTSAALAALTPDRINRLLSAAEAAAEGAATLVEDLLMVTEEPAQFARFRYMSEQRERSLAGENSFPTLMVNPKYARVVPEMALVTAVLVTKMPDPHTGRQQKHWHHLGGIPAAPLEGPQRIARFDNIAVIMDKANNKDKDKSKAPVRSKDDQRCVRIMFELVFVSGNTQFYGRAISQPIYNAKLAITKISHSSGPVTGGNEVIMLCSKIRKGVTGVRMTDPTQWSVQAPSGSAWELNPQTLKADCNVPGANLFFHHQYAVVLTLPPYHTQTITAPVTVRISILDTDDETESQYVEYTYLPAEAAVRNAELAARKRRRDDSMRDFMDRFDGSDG

Changes are numbered by the printed parent chain.

Sequence of GST-Hu-p50 (P19838 7-356): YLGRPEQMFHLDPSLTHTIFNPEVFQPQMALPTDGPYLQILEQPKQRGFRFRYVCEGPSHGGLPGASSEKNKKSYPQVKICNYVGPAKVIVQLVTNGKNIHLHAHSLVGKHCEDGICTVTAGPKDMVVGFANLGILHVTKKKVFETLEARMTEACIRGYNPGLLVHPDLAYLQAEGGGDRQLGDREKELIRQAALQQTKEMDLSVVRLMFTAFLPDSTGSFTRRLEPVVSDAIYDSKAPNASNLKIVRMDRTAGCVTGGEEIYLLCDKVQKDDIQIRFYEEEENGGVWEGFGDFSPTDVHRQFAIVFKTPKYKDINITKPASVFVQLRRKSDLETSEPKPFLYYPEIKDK

Consider “CCGATTAACATCAGGAGAGTACCTGATGTTAATCGGGTCTTGATTCGCTTGACGCTGCTG”, for which the binding signal in experiment [1] stood at 1.28 z-score; in experiment [2], 2.32 z-score; in experiment [3] it was 3.99 z-score; in experiment [4], 2.54 z-score; in experiment [5], 3.47 z-score; in experiment [6], 2.62 z-score.
On to “CCGATTAACATCAAAGAAGTCCCTGATGTTAATCGGGTCTTGATTCGCTTGACGCTGCTG”, for which the binding signal is 5.78 z-score in experiment [1]; 6.68 z-score in experiment [2]; 6.97 z-score in experiment [3]; 5.18 z-score in experiment [4]; 5.56 z-score in experiment [5]; 5.29 z-score in experiment [6].
In the case of “CCGATTAACATCAAAATTCCCTGTGATGTTAATCGGGTCTTGATTCGCTTGACGCTGCTG”, the binding signal came to 4.81 z-score in experiment [1]; 6.86 z-score in experiment [2]; 4.2 z-score in experiment [7]; 5.96 z-score in experiment [4]; 6.37 z-score in experiment [5]; 5.07 z-score in experiment [6].
Turning to “CCGATTAACATCAAGGGACTTTCTGATGTTAATCGGGTCTTGATTCGCTTGACGCTGCTG”, the binding signal turned out to be 7.14 z-score in experiment [1]; 9.44 z-score in experiment [2]; 8.36 z-score in experiment [3]; 7.3 z-score in experiment [4]; 7.13 z-score in experiment [5]; 5.98 z-score in experiment [6].
“CCGATTAACATCAGGATAGTCCCTGATGTTAATCGGGTCTTGATTCGCTTGACGCTGCTG”: the binding signal was 5.8 z-score in experiment [1]; 5.23 z-score in experiment [2]; 4.11 z-score in experiment [3]; 2.84 z-score in experiment [4]; 6.61 z-score in experiment [5]; 4.05 z-score in experiment [6].
In the case of “CCGATTAACATCAGGGAAACTTATGATGTTAATCGGGTCTTGATTCGCTTGACGCTGCTG”, the binding signal was 3.98 z-score in experiment [1]; 6.28 z-score in experiment [2]; 5.54 z-score in experiment [7]; 2.25 z-score in experiment [4]; 6.43 z-score in experiment [5]; 4.53 z-score in experiment [6].
“CCGATTAACATCAAGGGAACCCCTGATGTTAATCGGGTCTTGATTCGCTTGACGCTGCTG”: the binding signal turned out to be 5.4 z-score in experiment [1]; 3.13 z-score in experiment [2]; 1.95 z-score in experiment [3]; 9.38 z-score in experiment [4]; 5.18 z-score in experiment [5]; 3.12 z-score in experiment [6].
In the case of “CCGATTAACATCAAGGGGTTTCCTGATGTTAATCGGGTCTTGATTCGCTTGACGCTGCTG”, the binding signal in experiment [1] came to 6.93 z-score; in experiment [2], 5.76 z-score; in experiment [3], 4.08 z-score; in experiment [4], 7.98 z-score; in experiment [5], 6.62 z-score; in experiment [6], 5.36 z-score.
Turning to “CCGATTAACATCAGGGTTTTTAGTGATGTTAATCGGGTCTTGATTCGCTTGACGCTGCTG”, the binding signal worked out at 2.02 z-score in experiment [1]; 1.3 z-score in experiment [2]; 2.09 z-score in experiment [3]; 2.9 z-score in experiment [4]; 2.58 z-score in experiment [5]; 1.99 z-score in experiment [6].
For the sequence “CCGATTAACATCAGGGACATCCCTGATGTTAATCGGGTCTTGATTCGCTTGACGCTGCTG”, the binding signal in experiment [1] came out at 5.51 z-score; in experiment [2], 6.99 z-score; in experiment [3], 4.22 z-score; in experiment [4], 7.71 z-score; in experiment [5] it was 7.32 z-score; in experiment [6] it was 3.84 z-score.
Turning to “CCGATTAACATCAGGATGTCCCCTGATGTTAATCGGGTCTTGATTCGCTTGACGCTGCTG”, the binding signal is 6.09 z-score in experiment [1]; 4.93 z-score in experiment [2]; 2.61 z-score in experiment [7]; 5.89 z-score in experiment [4]; 5.87 z-score in experiment [5]; 4.51 z-score in experiment [6].
In the case of “CCGATTAACATCAGGATAGCCCCTGATGTTAATCGGGTCTTGATTCGCTTGACGCTGCTG”, the binding signal was 4 z-score in experiment [1]; 4.29 z-score in experiment [2]; 2.73 z-score in experiment [3]; 2.38 z-score in experiment [4]; 5.49 z-score in experiment [5]; 3.65 z-score in experiment [6].
Regarding “CCGATTAACATCAGGGATTTACATGATGTTAATCGGGTCTTGATTCGCTTGACGCTGCTG”, the binding signal in experiment [1] worked out at 2.19 z-score; in experiment [2], 2.3 z-score; in experiment [3] it was 1.4 z-score; in experiment [4], 9.71 z-score; in experiment [5], 3.34 z-score; in experiment [6] it was 1.92 z-score.
